Pf growth 48h = Primary qHTS for delayed death inhibitors of the malarial parasite plastid, 48 hour incubation | P. falciparum luciferase growth in erythrocytes, 48 h | Potency, µM (doses to about 28.7 µM), most hits filed as inhibitors | 5.9% of 310,000 active | AID 504832, 2011
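Read-out is firefly luciferase luminescence from an integrated reporter in P. falciparum, so falling signal marks reduced parasite growth. Infected erythrocytes were at 2% hematocrit and 0.1% parasitemia (final) in Albumax-supplemented RPMI 1640.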
Lassa entry inh = qHTS for Inhibitors of binding or entry into cells for Lassa Virus. Lassa virus pseudotype entry inhibition, cell reporter. Potency, µM (doses to about 37.9 µM), hits mostly inhibitors. 1.2% of 300,000 active. AID 540256, 2011; calls by dose curve; tested in HEK293 cells; also: nearly all actives have a fitted effect of over 50% in size
CHX counter = Cycloheximide Counterscreen for Small Molecule Inhibitors of Shiga Toxin; cell reporter, cycloheximide protein synthesis inhibition counterscreen; max response, %; 12% of 300,000 active; in the data active = max response mostly above about 13%, no sharp cut-off; inactive = mostly below about 14%; also: read at 38.3 µM for the half of the compounds with a filed dose
MARV entry inh = qHTS for inhibitors of binding or entry into cells for Marburg Virus. Marburg virus pseudotyped entry inhibition, cell reporter. Potency, µM (doses to about 37.8 µM), usual class: inhibitors. 1.8% of 300,000 active; calls by dose curve; tested in HEK293 cells
Shiga toxin inh = A qHTS for Small Molecule Inhibitors of Shiga Toxin; Vero cells, Shiga toxin protein synthesis inhibition reporter; inhibition, % at 38.7 µM; 9.2% of 290,000 active; in the data active = inhibition mostly above about 28%, no sharp cut-off; inactive = mostly below about 43%
Pf growth 96h = Primary qHTS for delayed death inhibitors of the malarial parasite plastid, 96 hour incubation | P. falciparum luciferase reporter growth, 96 h | Potency, µM (series often up to 28.7 µM), most hits filed as inhibitors | 6.9% of 320,000 active | AID 504834, 2011
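Infected RBCs, 2% Hct / 0.05% parasitemia final; luciferase-reporter P. falciparum; cpd 96 h, 37 C, 5% CO2; luciferase detection reagent; luminescence.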
A number is an active result; n = inactive; u = inconclusive; x = no result shown; [ ] = remark or other dose. Most compounds without a hit are left out; they make up all but 19% or so of the library. Unless noted, calls follow the shape of the dose curve; as a rule, active = well fitted inhibition curve with a large enough effect; inconclusive = small, poorly fitted or top-dose-only effect, or another doubt; inactive = no such curve, though single readings can be large or run the other way.

SMILES | Pf growth 48h | Lassa entry inh | CHX counter | MARV entry inh | Shiga toxin inh | Pf growth 96h
NC(=O)c1cc(N=Nc2c(N)[nH]n(-c3c(Cl)cc(Cl)cc3Cl)c2=O)ccc1Cl | n | n | n | n | n | n
COC(=O)c1sc(S(=O)(=O)Nc2c(C)nn(C)c2C)c(C(=O)OC)c1C | u | n | x | n | x | n
CCCn1cnc2cc(NC(=O)c3ccco3)ccc21 | n | x | 63 | x | 80 | n
Clc1cccc(Cl)c1CSc1nnc2ccccn12 | n | u | n | n | n | n
COc1ccc(NC(=S)c2ccc(N(C)C)cc2)cc1 | n | n | 54 | u | 58 | n
O=C1N=C(N2CCN(c3ccccc3)CC2)S/C1=C/c1cccs1 | n | n | n | n | n | 13µM
Cc1cccc(C)c1N1CCN(C(=O)Nc2ccc3c(c2)OCCO3)CC1 | n | u | 45 | u | 56 | n
CN(C)S(=O)(=O)c1ccc(C(=O)NCCC(=O)N2CCCC2)cc1 | n | n | n | u | n | n
O=C(COc1ccccc1Cl)NC(=S)Nc1ccccc1N1CCCC1 | n | x | n | x | n | n
Fc1ccc(NC(=S)Nc2cc(-c3ccccc3)[nH]n2)cc1Cl | 10.4µM | u | n | u | n | n
COc1ccc(C(=O)Nc2ccc(Cl)cn2)cc1Cl | n | n | 50 | n | 79 | n
COCCNC(=O)COc1ccccc1Cl | n | n | n | n | n | x
CCOC(=O)C1(CCc2ccccc2)CCN(Cc2ccc(O)cc2)CC1 | u | x | n | x | n | n
CC(C)(C)n1cnc2cc(NC(=O)c3ccco3)ccc21 | n | x | 25 | n | 62 | n
C/C(=N/Nc1nc(-c2ccccc2F)nc2ccccc12)c1ccccc1O | u | x | n | x | n | u
CN1CCC(=C2c3ccccc3Sc3ccccc32)CC1 | 4.26µM | x | x | x | x | u
COc1ccc(Cl)cc1NC(=O)COC(=O)/C=C/c1c(C)nn(C2CCS(=O)(=O)C2)c1Cl (stereo not given) | u | n | n | n | n | u
CN(c1cccc(NC(=O)CN(c2ccc(C34CC5CC(CC(C5)C3)C4)cc2)S(C)(=O)=O)c1)S(C)(=O)=O | u | 7.3µM | n | 18µM | n | 17µM
CCN(CCN1CCCC1)C(=O)c1cc(COc2ccccc2SC)on1 | n | n | n | u | n | u
Cc1cc2nnc(SCC(=O)N(C)C3CCS(=O)(=O)C3)n2c2ccccc12 (stereo not given) | n | n | n | n | n | n
CCOCC(=O)Nc1ccc(F)c(F)c1 | n | n | n | n | n | n
CC(=O)[C@H]1CC[C@H]2[C@@H]3CC[C@H]4C[C@H](O)CC[C@]4(C)[C@H]3C(=O)C[C@]12C | n | n | n | u | n | n
CC(C)OCCCN1C(=O)c2ccccc2C1C(=O)NC1CCCCC1 (stereo not given) | n | n | n | n | n | n
COc1cccc(/C=N/NC(=O)c2cc(-c3cccn3C)n[nH]2)c1 | u | n | n | n | n | 12µM
Cc1ccc(S(=O)(=O)N2CCOCC2)cc1C(=O)N1CCC(Cc2ccccc2)CC1 | n | u | n | n | n | n
SMILES | Pf growth 48h | Lassa entry inh | CHX counter | MARV entry inh | Shiga toxin inh | Pf growth 96h
COc1ccc(C(=O)O/N=C(\N)c2ccc(OC)c(OC)c2)c(OC)c1 | n | x | 48 | n | 93 | n
COc1ccccc1NC(=O)Nc1ccnn1C1CCN(C(=O)c2cscn2)CC1 | n | x | 32 | x | n | u
O=C(Nc1ccc(F)c(F)c1)c1ccco1 | u | x | 45 | x | 89 | n
CC(=O)NC12CC3CC(C1)CC(C(=O)N1CCN(S(=O)(=O)c4ccc(C(C)C)cc4)CC1)(C3)C2 | n | u | x | n | x | 11.7µM
CS(=O)(=O)N1c2cccc3cccc(c23)S1(=O)=O | n | n | n | n | n | n
CC(C)NC(=O)Cn1c(SCC(=O)N2CCCCCC2)nc2ccccc21 | n | n | n | u | n | n
CCCCCc1ccc(-c2cn(Cc3ccc(C)cc3)nn2)cc1 | u | x | n | x | n | u
CCN(CC)S(=O)(=O)c1ccc(N2CCN(C)CC2)c(NC(=O)COc2ccc(F)cc2Cl)c1 | 10µM | n | x | u | x | u
O=C(Nc1nnc(C(F)(F)F)s1)C1COc2ccccc2O1 (stereo not given) | x | u | 34 | u | 44 | n
COc1cc(O)c(C(CCN2CCCC(C)C2)c2cc(OC)c(OC)c(OC)c2)c(OC)c1 (stereo not given) | 1.3µM | x | n | x | n | 0.52µM

Screening results from PubChem BioAssay.
